# Assay results published in PubChem BioAssay (EPA / NIEHS).
# The source made the active and inactive calls. How the source made its calls: active means hit-call score of the fitted dose curve at least 0.9, where 1 is the maximum; inactive means score below 0.9.
# Columns and labels:
# [1] = CEETOX_H295R_OHPROG: CeeTox H295R High-throughput Steroidogenesis Assay for OH-Progesterone (OHPROG) (AID 2283435); conditions: actives raise or lower the signal;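 on AC50: human adrenal H295R cells primed 48 h with 10 µM forskolin; 17alpha-hydroxyprogesterone secreted into medium measured by HPLC-MS/MS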
# Method in brief: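 H295R, 10 uM forskolin prestim 48 h; cmpd in 0.1% DMSO 48 h; medium MTBE-extracted, HPLC-MS/MS for OH-progesterone; 7-pt std curve; bidirectional fit vs DMSO; MTT viability, chemicals diluted until viability >/=70%.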
# [2] = CEETOX_H295R_ANDR: CeeTox H295R High-throughput Steroidogenesis Assay for Androstenedione (ANDR) (AID 2283436); conditions: actives raise or lower the signal;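 further: human H295R adrenal cells exposed for 48 h with androstenedione measured in medium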
# Method in brief: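 Read-out is androstenedione secreted into medium, measured by tandem mass spectrometry after liquid-liquid extraction. Cells were H295R, dosed for 48 h per modified OECD 456; activity fitted in both directions relative to DMSO.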
# [3] = CEETOX_H295R_PROG: CeeTox H295R High-throughput Steroidogenesis Assay for Progesterone (PROG) (AID 2283442); conditions: actives raise or lower the signal;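 on AC50: human H295R adrenal cells primed with 10 µM forskolin before dosing; progesterone secreted into medium by H295R cells measured by HPLC-MS/MS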
# Method in brief: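 Adrenal H295R line, forskolin-stimulated (10 uM, 48 h) before dosing. 48 h exposure, 0.1% DMSO vehicle. Secreted progesterone by reverse-phase HPLC with ESI+ MS/MS quantification; DMSO-normalised bidirectional curve fit.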
# [4] = CEETOX_H295R_CORTIC: CeeTox H295R High-throughput Steroidogenesis Assay for Corticosterone (CORTIC) (AID 2283437); conditions: actives raise or lower the signal;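 further: corticosterone secreted into medium quantified by mass spectrometry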;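 on AC50: human H295R adrenal cells prestimulated with forskolin before chemical exposure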
# Method in brief: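 Corticosterone secreted into medium is measured by reverse-phase HPLC with tandem MS following liquid-liquid extraction. Cells are forskolin-stimulated (10 uM, 48 h) before 48 h test exposure; activity fitted in both directions against DMSO.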
# [5] = CEETOX_H295R_CORTISOL: CeeTox H295R High-throughput Steroidogenesis Assay for Cortisol (AID 2283438); conditions: actives raise or lower the signal;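 further: cortisol secreted into medium quantified by LC-MS/MS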
# Method in brief: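 Forskolin 10 uM 48 h prestim → test cmpd in DMSO (0.1% final) 48 h → medium MTBE-extracted → LC-MS/MS cortisol vs 7-pt std curve. Gain/loss of signal fitted vs DMSO. MTT viability in same wells.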
# [6] = CEETOX_H295R_DOC: CeeTox H295R High-throughput Steroidogenesis Assay for DOC (AID 2283439); conditions: actives raise or lower the signal
# Method in brief: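 Readout: 11-deoxycorticosterone in culture medium by reverse-phase C18 HPLC with ESI+ tandem MS after MTBE extraction. Cells: H295R, forskolin-primed (10 uM, 48 h), chemical-treated 48 h; DMSO 0.1% final. Activity fitted bidirectionally versus DMSO.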
# [7] = read-out: Tumor necrosis factor receptor superfamily member 6 (Homo sapiens) (UniProt P25445); experiment: LTEA_HepaRG_FAS: Life Technologies and Expression Analysis (LTEA) Assay for Fas cell surface death receptor (FAS) using HepaRG (AID 2283447); conditions: mRNA level, 48 h; actives raise or lower the signal
# Method in brief: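 FAS transcript level was measured by TaqMan qRT-PCR against three housekeeping genes after 48 h chemical exposure. Cells were HepaRG, 0.5% DMSO vehicle, with a top concentration of 100 uM and half-log dilutions over eight points, in duplicate.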
# [8] = read-out: Fatty acid synthase (Homo sapiens) (UniProt P49327); experiment: LTEA_HepaRG_FASN: Life Technologies and Expression Analysis (LTEA) Assay for Fatty Acid Synthase (FASN) using HepaRG (AID 2283448); conditions: mRNA level, 48 h; actives raise or lower the signal
# Method in brief: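 FASN expression changes, up or down relative to 0.5% DMSO, were measured by qRT-PCR in human HepaRG cells after 48 h treatment with chemicals at eight concentrations (half-log steps from 100 uM).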
# [9] = CEETOX_H295R_ESTRADIOL: CeeTox H295R High-throughput Steroidogenesis Assay for Estradiol (AID 2283440); conditions: actives raise or lower the signal;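 further: estradiol secreted into medium quantified by LC-MS/MS after dansyl derivatisation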
# Method in brief: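 Following OECD 456 with minor changes, H295R cells received 10 uM forskolin for 48 h and then test chemical for 48 h. Hormone output was read by HPLC-MS/MS, with cytotoxic concentrations diluted until MTT viability reached ≥70%.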
# [10] = CEETOX_H295R_ESTRONE: CeeTox H295R High-throughput Steroidogenesis Assay for Estrone (AID 2283441); conditions: actives raise or lower the signal;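 further: estrone secreted into medium measured by LC-MS/MS after dansyl derivatization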
# Method in brief: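 H295R cells prestimulated 48 h with 10 uM forskolin, then exposed 48 h to chemicals in 0.1% DMSO final; estrone in medium extracted with MTBE, dansyl-derivatized, quantified by HPLC-MS/MS; bidirectional fitting versus DMSO, viability by MTT.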
# Chain of Fatty acid synthase (Homo sapiens) (P49327 whole entry, looked up): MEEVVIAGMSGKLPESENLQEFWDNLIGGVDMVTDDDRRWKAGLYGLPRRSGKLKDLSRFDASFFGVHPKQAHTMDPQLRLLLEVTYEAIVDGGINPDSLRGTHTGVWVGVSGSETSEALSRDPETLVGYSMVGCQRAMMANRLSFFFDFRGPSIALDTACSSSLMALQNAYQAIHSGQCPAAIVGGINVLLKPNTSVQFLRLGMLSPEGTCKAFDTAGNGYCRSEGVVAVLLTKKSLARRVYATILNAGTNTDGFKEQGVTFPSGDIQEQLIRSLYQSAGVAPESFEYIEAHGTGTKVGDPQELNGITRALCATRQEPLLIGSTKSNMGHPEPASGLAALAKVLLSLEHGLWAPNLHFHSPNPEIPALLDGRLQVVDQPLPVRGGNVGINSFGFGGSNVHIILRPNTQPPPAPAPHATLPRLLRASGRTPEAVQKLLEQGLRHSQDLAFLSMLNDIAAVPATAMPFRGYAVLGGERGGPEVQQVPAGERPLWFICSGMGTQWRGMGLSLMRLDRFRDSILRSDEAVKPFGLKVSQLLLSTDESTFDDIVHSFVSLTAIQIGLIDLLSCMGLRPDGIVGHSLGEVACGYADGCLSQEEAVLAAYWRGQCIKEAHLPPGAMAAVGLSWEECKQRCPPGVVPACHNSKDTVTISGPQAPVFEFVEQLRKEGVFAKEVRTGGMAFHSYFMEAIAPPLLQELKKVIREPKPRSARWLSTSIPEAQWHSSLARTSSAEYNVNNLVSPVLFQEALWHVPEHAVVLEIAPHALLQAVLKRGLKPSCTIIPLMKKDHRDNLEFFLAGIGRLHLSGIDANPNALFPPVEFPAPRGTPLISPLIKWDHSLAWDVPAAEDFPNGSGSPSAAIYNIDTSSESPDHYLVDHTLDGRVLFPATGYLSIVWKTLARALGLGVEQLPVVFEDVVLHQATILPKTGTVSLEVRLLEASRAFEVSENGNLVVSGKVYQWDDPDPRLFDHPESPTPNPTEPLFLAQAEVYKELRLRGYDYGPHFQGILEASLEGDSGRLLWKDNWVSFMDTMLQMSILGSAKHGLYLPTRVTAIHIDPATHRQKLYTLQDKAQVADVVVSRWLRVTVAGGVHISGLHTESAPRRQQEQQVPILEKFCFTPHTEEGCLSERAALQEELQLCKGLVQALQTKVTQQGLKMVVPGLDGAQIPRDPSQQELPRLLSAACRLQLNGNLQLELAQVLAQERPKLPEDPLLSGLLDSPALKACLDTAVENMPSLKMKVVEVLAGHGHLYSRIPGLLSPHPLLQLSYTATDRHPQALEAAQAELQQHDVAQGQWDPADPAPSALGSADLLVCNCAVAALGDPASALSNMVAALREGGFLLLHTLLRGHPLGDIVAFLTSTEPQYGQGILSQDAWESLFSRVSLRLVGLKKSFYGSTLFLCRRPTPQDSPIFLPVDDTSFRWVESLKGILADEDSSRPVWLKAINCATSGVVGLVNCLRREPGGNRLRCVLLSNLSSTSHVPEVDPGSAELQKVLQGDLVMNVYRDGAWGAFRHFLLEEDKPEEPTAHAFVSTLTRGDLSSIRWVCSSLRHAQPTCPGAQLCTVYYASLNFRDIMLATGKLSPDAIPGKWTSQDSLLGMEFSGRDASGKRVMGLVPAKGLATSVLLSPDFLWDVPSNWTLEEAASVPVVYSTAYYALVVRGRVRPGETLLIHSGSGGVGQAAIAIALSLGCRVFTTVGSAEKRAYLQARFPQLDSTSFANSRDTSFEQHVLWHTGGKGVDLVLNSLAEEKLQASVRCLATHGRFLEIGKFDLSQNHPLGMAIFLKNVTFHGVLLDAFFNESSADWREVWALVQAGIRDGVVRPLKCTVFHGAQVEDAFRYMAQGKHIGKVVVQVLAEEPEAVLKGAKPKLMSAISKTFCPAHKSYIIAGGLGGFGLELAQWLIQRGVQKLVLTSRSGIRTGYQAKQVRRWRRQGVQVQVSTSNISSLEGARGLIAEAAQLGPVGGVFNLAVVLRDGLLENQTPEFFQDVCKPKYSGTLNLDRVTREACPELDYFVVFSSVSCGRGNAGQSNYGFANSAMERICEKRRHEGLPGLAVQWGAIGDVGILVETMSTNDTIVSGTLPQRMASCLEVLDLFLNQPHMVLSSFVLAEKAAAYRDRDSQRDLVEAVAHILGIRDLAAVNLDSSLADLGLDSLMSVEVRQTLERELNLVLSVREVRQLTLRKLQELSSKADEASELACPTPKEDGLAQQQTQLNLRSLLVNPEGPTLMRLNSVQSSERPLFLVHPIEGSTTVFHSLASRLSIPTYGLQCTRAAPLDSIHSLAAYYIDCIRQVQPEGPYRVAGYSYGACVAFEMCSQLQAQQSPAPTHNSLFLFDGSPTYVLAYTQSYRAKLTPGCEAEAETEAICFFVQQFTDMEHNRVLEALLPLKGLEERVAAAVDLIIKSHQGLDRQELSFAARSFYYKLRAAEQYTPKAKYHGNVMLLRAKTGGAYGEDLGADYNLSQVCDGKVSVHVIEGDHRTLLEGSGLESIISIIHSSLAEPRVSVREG
structure (smiles),measurement,setting,value
OCc1cccc(Oc2ccccc2)c1,AC50,[1],50 µM (active)
same,AC50,[2],50 µM (active)
same,outcome,[3],inactive
CC(CN=Cc1ccccc1O)N=Cc1ccccc1O (stereo unspecified),AC50,[1],1.97 µM (active)
same,outcome,[4],inactive
same,AC50,[5],4.06 µM (active)
same,AC50,[6],1.7 µM (active)
same,outcome,[3],inactive
COCCc1ccc(OCC(O)CNC(C)C)cc1 (stereo unspecified),AC50,[1],50 µM (active)
same,outcome,[4],inactive
same,outcome,[5],inactive
same,outcome,[6],inactive
same,outcome,[3],inactive
CC1(C)C(=O)N(Cl)C(=O)N1Br,outcome,[1],inactive
same,outcome,[4],inactive
same,outcome,[5],inactive
same,outcome,[6],inactive
same,outcome,[3],inactive
CC=Cc1ccc(OCC)c(O)c1,AC50,[1],11 µM (active)
same,outcome,[4],inactive
same,outcome,[5],inactive
same,outcome,[6],inactive
same,AC50,[3],20.7 µM (active)
CCC(C)c1cc([N+](=O)[O-])cc([N+](=O)[O-])c1OC(=O)OC(C)C (stereo unspecified),outcome,[1],inactive
same,outcome,[2],inactive
same,outcome,[4],inactive
same,outcome,[5],inactive
same,outcome,[6],inactive
same,outcome,[3],inactive
BrCc1cccc(Oc2ccccc2)c1,AC50,[1],36.5 µM (active)
same,AC50,[2],38.2 µM (active)
same,AC50,[4],32.7 µM (active)
same,outcome,[5],inactive
same,outcome,[6],inactive
same,outcome,[3],inactive
C=C1CC[C@H](O)C/C1=C/C=C1\CCC[C@]2(C)[C@@H]([C@H](C)/C=C/[C@H](C)C(C)C)CC[C@@H]12,AC50,[1],12.3 µM (active)
same,outcome,[4],inactive
same,AC50,[5],42.5 µM (active)
same,AC50,[6],87.2 µM (active)
same,AC50,[3],84.3 µM (active)
CS(=O)(=O)OCCCCOS(C)(=O)=O,outcome,[7],inactive
same,outcome,[8],inactive
CCc1cc(C(C)(C)C)c(O)c(C(C)(C)C)c1,outcome,[1],inactive
same,outcome,[4],inactive
same,outcome,[5],inactive
same,outcome,[6],inactive
same,outcome,[3],inactive
CCCCCCCCN1CCCC1=O,outcome,[1],inactive
same,outcome,[4],inactive
same,outcome,[5],inactive
same,outcome,[6],inactive
same,outcome,[3],inactive
Nc1ccc(N)c2c1C(=O)c1ccccc1C2=O,AC50,[1],1.51 µM (active)
same,outcome,[2],inactive
same,outcome,[4],inactive
same,outcome,[5],inactive
same,AC50,[6],4.43 µM (active)
same,outcome,[3],inactive
COc1ccc(N=Nc2cc(C)c(N=Nc3ccc(S(=O)(=O)O)cc3)cc2OC)cc1,AC50,[1],34.6 µM (active)
same,outcome,[4],inactive
same,outcome,[5],inactive
same,outcome,[6],inactive
same,AC50,[3],50 µM (active)
Cc1cc(=O)oc2cc(N(C)C)ccc12,AC50,[1],50 µM (active)
same,outcome,[4],inactive
same,outcome,[5],inactive
same,outcome,[6],inactive
same,outcome,[3],inactive
CCOC(=O)[C@@H](C)Oc1ccc(Oc2nc3ccc(Cl)cc3o2)cc1,AC50,[1],10.1 µM (active)
same,outcome,[2],inactive
same,outcome,[4],inactive
same,outcome,[5],inactive
same,AC50,[6],22.8 µM (active)
same,AC50,[3],25.7 µM (active)
COc1ccc(CCN2CCC(Nc3nc4ccccc4n3Cc3ccc(F)cc3)CC2)cc1,AC50,[1],1.41 µM (active)
same,AC50,[4],1.48 µM (active)
same,AC50,[5],1.56 µM (active)
same,AC50,[6],1.52 µM (active)
same,AC50,[3],0.789 µM (active)
CC(C)Nc1nc(N)nc(Cl)n1,outcome,[1],inactive
same,outcome,[4],inactive
same,outcome,[5],inactive
same,outcome,[6],inactive
same,outcome,[3],inactive
CC(C)(C)CC(C)(C)c1ccc(OCCOCC[N+](C)(C)Cc2ccccc2)cc1,outcome,[1],inactive
same,outcome,[4],inactive
same,outcome,[5],inactive
same,outcome,[6],inactive
same,outcome,[9],inactive
same,outcome,[10],inactive
same,outcome,[3],inactive
